Results on 48 sequences are retold here after the supplement of paper PMC3545927.

The assay addresses furin, P09958. Description: furin cleavage Z-score vs untreated control; higher = more cleavage, active = 3.5 or more, inactive = 1 or less, 8 variable residues between constant flanks. The procedure, abridged:
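Furin-free reactions served as the baseline for the cleavage Z-score, which is the log read count lowess-adjusted and scaled by median absolute deviation. Counts came from released DNA, adapter-tagged by PCR and sequenced. Purified furin had cut 8-mer peptides fused to a cDNA oligonucleotide on magnetic beads during 7.5, 15 or 30 min at 1:10 enzyme:substrate.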

The list shows a part of the results. How many sequences the whole screen found active is unknown.
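Also: purified furin at 1:10 enzyme:substrate in 50 mM HEPES pH 7.5.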

Chain of furin, P09958 (P09958 whole entry, the tested form may be a part): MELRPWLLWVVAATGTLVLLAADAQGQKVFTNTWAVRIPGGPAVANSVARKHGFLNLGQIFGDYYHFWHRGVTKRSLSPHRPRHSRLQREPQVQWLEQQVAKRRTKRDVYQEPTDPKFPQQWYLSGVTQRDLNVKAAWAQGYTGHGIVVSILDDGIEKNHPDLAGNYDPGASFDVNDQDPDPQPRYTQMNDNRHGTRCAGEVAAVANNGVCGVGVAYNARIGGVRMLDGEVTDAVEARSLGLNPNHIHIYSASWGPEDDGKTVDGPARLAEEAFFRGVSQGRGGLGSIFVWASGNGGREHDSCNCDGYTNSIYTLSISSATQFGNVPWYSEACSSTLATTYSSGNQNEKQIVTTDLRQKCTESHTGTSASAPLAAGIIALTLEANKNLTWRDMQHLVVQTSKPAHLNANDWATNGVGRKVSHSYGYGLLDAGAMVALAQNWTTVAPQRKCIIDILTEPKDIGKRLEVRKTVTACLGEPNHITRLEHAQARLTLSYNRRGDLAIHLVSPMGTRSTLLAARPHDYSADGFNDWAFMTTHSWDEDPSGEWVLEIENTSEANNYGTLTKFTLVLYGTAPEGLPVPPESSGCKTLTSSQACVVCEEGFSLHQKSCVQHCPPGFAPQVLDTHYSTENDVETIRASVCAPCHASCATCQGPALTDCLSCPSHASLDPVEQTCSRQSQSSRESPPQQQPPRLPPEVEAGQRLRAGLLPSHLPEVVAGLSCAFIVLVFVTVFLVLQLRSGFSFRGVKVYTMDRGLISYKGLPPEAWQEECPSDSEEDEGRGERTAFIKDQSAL

B1: HC2060 (peptide)
chain: CAVVCCSCSYAGNASASA
B1: the “furin cleavage Z-score” value by setting is: (7.5 min) -1.87 (inactive); (15 min) -2.14 (inactive); (30 min) -0.914 (inactive).

B2: HC2021 (peptide)
chain: CAVNCCSMSYAGNASASA
Regarding B2, the “furin cleavage Z-score” value (7.5 min) is 0.193 (inactive), the “furin cleavage Z-score” value (15 min) is 1.19 and the “furin cleavage Z-score” value (30 min) is -0.734 (inactive).

B3: HC1709 (peptide)
chain: CAMEYCSQHLAGNASASA
As for B3, the “furin cleavage Z-score” value was 1.22 (7.5 min), 0.203 (inactive) (15 min) and 0.301 (inactive) (30 min).

B4: FS-1079 (peptide)
chain: CASEARMVRSAGNASASA
As to B4, the “furin cleavage Z-score” value runs as follows: (7.5 min) 1.59; (15 min) 3.05; (30 min) 3.76 (active).

B5: HC418 (peptide)
chain: CAVVGTTDRSAGNASASA
B5: the “furin cleavage Z-score” value is 0.937 (inactive) (7.5 min), 1.04 (15 min) and 0.404 (inactive) (30 min).

B6: FS-12 (peptide)
chain: CAAVGRRVRSAGNASASA
Regarding B6, the “furin cleavage Z-score” value is 9.92 (active) (7.5 min), 9.75 (active) (15 min) and 7.92 (active) (30 min).

B7: HC508 (peptide)
chain: CANIVDVQYLAGNASASA
Regarding B7, the “furin cleavage Z-score” value was -0.996 (inactive) (7.5 min), -0.739 (inactive) (15 min) and -1.04 (inactive) (30 min).

B8: HC1304 (peptide)
chain: CAVWARPDYNAGNASASA
For the sequence B8, the “furin cleavage Z-score” value runs as follows: (7.5 min) 0.568 (inactive); (15 min) -0.706 (inactive); (30 min) -1.06 (inactive).

B9: HC692 (peptide)
chain: CASTAAQTFLAGNASASA
On to B9, for which the “furin cleavage Z-score” value (7.5 min) is -0.854 (inactive), the “furin cleavage Z-score” value (15 min) is -1.17 (inactive) and the “furin cleavage Z-score” value (30 min) is 0.0229 (inactive).

B10: FS-1693 (peptide)
chain: CAREKRDVQPAGNASASA
Regarding B10, the “furin cleavage Z-score” value was 10.8 (active) (7.5 min), 12.3 (active) (15 min) and 8.99 (active) (30 min).

B11: FS-2007 (peptide)
chain: CAREKRHRKKAGNASASA
As for B11, the “furin cleavage Z-score” value is, setting by setting: (7.5 min) -1.19 (inactive); (15 min) -0.208 (inactive); (30 min) -0.665 (inactive).

B12: FS-2255 (peptide)
chain: CAREKRQAKHAGNASASA
Consider B12, for which the “furin cleavage Z-score” value was 8.15 (active) (7.5 min), 10.9 (active) (15 min) and 9.4 (active) (30 min).

B13: FS-2484 (peptide)
chain: CAREKKDVLAAGNASASA
As for B13, the “furin cleavage Z-score” value reads like this: (7.5 min) 0.263 (inactive); (15 min) 0.353 (inactive); (30 min) 1.5.

B14: FS-1851 (peptide)
chain: CAREKRDSVCAGNASASA
Turning to B14, the “furin cleavage Z-score” value is 1.11 (7.5 min), -0.614 (inactive) (15 min) and 2.31 (30 min).

B15: HC423 (peptide)
chain: CAPTYSWGENAGNASASA
On to B15, for which the “furin cleavage Z-score” value is 0.499 (inactive) (7.5 min), -1.13 (inactive) (15 min) and 0.237 (inactive) (30 min).

B16: FS-685 (peptide)
chain: CALQRRWKRTAGNASASA
In the case of B16, the “furin cleavage Z-score” value was 12.5 (active) (7.5 min), 11.8 (active) (15 min) and 10 (active) (30 min).

B17: HC1513 (peptide)
chain: CALTTSCGNTAGNASASA
Consider B17, for which the “furin cleavage Z-score” value runs as follows: (7.5 min) 0.0451 (inactive); (15 min) -1.21 (inactive); (30 min) -0.123 (inactive).

B18: FS-656 (peptide)
chain: CAGQARWKRPAGNASASA
For B18, the “furin cleavage Z-score” value runs as follows: (7.5 min) 0.0361 (inactive); (15 min) 0.0218 (inactive); (30 min) -0.505 (inactive).

B19: HC1248 (peptide)
chain: CALTDPSHITAGNASASA
Consider B19, for which the “furin cleavage Z-score” value reads like this: (7.5 min) -1.48 (inactive); (15 min) 0.964 (inactive); (30 min) -1.35 (inactive).

B20: HC424 (peptide)
chain: CAYSWGENDTAGNASASA
For B20, the “furin cleavage Z-score” value is -0.162 (inactive) (7.5 min), -1.61 (inactive) (15 min) and 0.0496 (inactive) (30 min).

B21: FS-1033 (peptide)
chain: CALTYRAKRTAGNASASA
For the sequence B21, the “furin cleavage Z-score” value by setting is: (7.5 min) 10.2 (active); (15 min) 12 (active); (30 min) 9.3 (active).

B22: FS-1882 (peptide)
chain: CALQGREQLTAGNASASA
For the sequence B22, the “furin cleavage Z-score” value (7.5 min) was 0.515 (inactive), the “furin cleavage Z-score” value (15 min) is -3.14 (inactive) and the “furin cleavage Z-score” value (30 min) was -0.352 (inactive).

B23: FS-904 (peptide)
chain: CAYSQRWKRTAGNASASA
With B23, the “furin cleavage Z-score” value (7.5 min) was 8.92 (active), the “furin cleavage Z-score” value (15 min) was 9.32 (active) and the “furin cleavage Z-score” value (30 min) is 7.56 (active).

B24: HC408 (peptide)
chain: CAGIVPAKSVAGNASASA
With B24, the “furin cleavage Z-score” value reads like this: (7.5 min) -0.985 (inactive); (15 min) 0.152 (inactive); (30 min) 0.898 (inactive).

B25: FS-2846 (peptide)
chain: CARWRRVAVGAGNASASA
With B25, the “furin cleavage Z-score” value was 0.992 (inactive) (7.5 min), 1.04 (15 min) and 3.3 (30 min).

B26: FS-2111 (peptide)
chain: CARWRRSAPGAGNASASA
Turning to B26, the “furin cleavage Z-score” value by setting is: (7.5 min) 8.14 (active); (15 min) 8.62 (active); (30 min) 5.76 (active).

B27: FS-3132 (peptide)
chain: CARWRRHQEGAGNASASA
B27: the “furin cleavage Z-score” value was 0.592 (inactive) (7.5 min), 1.08 (15 min) and 1.98 (30 min).

B28: FS-3133 (peptide)
chain: CARWRRSDILAGNASASA
Regarding B28, the “furin cleavage Z-score” value by setting is: (7.5 min) 1.69; (15 min) 5.44 (active); (30 min) 6.95 (active).

B29: HC2544 (peptide)
chain: CASTPCSAILAGNASASA
Turning to B29, the “furin cleavage Z-score” value (7.5 min) stood at 1.05, the “furin cleavage Z-score” value (15 min) was determined as 1.22 and the “furin cleavage Z-score” value (30 min) was 0.242 (inactive).

B30: HC2558 (peptide)
chain: CASTPCSATLAGNASASA
Turning to B30, the “furin cleavage Z-score” value (7.5 min) was 0.0385 (inactive), the “furin cleavage Z-score” value (15 min) is -0.233 (inactive) and the “furin cleavage Z-score” value (30 min) was -0.615 (inactive).

B31: HC298 (peptide)
chain: CALYVGDLCGAGNASASA
Take B31: the “furin cleavage Z-score” value by setting is: (7.5 min) -1.6 (inactive); (15 min) -0.331 (inactive); (30 min) -1.76 (inactive).

B32: HC438 (peptide)
chain: CAMNSTGFTKAGNASASA
For the sequence B32, the “furin cleavage Z-score” value by setting is: (7.5 min) 0.142 (inactive); (15 min) -0.334 (inactive); (30 min) 0.353 (inactive).

B33: HC1332 (peptide)
chain: CAALAELATRAGNASASA
As to B33, the “furin cleavage Z-score” value is -0.307 (inactive) (7.5 min), -0.0975 (inactive) (15 min) and -0.283 (inactive) (30 min).

B34: FS-2173 (peptide)
chain: CARQRRDLLNAGNASASA
B34: the “furin cleavage Z-score” value was 6.3 (active) (7.5 min), 11.7 (active) (15 min) and 11.3 (active) (30 min).

B35: FS-2584 (peptide)
chain: CARQKKAAEKAGNASASA
On to B35, for which the “furin cleavage Z-score” value runs as follows: (7.5 min) -1.07 (inactive); (15 min) -0.974 (inactive); (30 min) 1.2.

B36: FS-2175 (peptide)
chain: CARQVRYLEKAGNASASA
As for B36, the “furin cleavage Z-score” value was 0.662 (inactive) (7.5 min), 1.05 (15 min) and 1.72 (30 min).

B37: FS-2510 (peptide)
chain: CARQRRALERAGNASASA
For the sequence B37, the “furin cleavage Z-score” value is 7.27 (active) (7.5 min), 9.89 (active) (15 min) and 9.73 (active) (30 min).

B38: FS-1769 (peptide)
chain: CARQRRALEKAGNASASA
Take B38: the “furin cleavage Z-score” value by setting is: (7.5 min) 5.5 (active); (15 min) 5.75 (active); (30 min) 6.8 (active).

B39: FS-2761 (peptide)
chain: CARQRRGEERAGNASASA
On to B39, for which the “furin cleavage Z-score” value runs as follows: (7.5 min) 2.18; (15 min) 0.285 (inactive); (30 min) 0.208 (inactive).

B40: HC2376 (peptide)
chain: CAEVPCHGPSAGNASASA
With B40, the “furin cleavage Z-score” value (7.5 min) is -0.0304 (inactive), the “furin cleavage Z-score” value (15 min) was 0.46 (inactive) and the “furin cleavage Z-score” value (30 min) is -1.34 (inactive).

B41: HC1412 (peptide)
chain: CALSVEEACSAGNASASA
For the sequence B41, the “furin cleavage Z-score” value is -1.32 (inactive) (7.5 min), 0.888 (inactive) (15 min) and -0.38 (inactive) (30 min).

B42: FS-499 (peptide)
chain: CASHRRQRRVAGNASASA
As for B42, the “furin cleavage Z-score” value runs as follows: (7.5 min) 7.8 (active); (15 min) 8.25 (active); (30 min) 6.5 (active).

B43: FS-36 (peptide)
chain: CAISRRQRRVAGNASASA
In the case of B43, the “furin cleavage Z-score” value was 5.61 (active) (7.5 min), 5.68 (active) (15 min) and 6.35 (active) (30 min).

B44: FS-849 (peptide)
chain: CAQRHRQGRVAGNASASA
With B44, the “furin cleavage Z-score” value (7.5 min) is -0.109 (inactive), the “furin cleavage Z-score” value (15 min) was determined as 1.55 and the “furin cleavage Z-score” value (30 min) was 0.481 (inactive).

B45: FS-1258 (peptide)
chain: CARHRRPRRVAGNASASA
On to B45, for which the “furin cleavage Z-score” value is 3.43 (7.5 min), 4.61 (active) (15 min) and 4.95 (active) (30 min).

B46: FS-1495 (peptide)
chain: CATNNRKIRVAGNASASA
For the sequence B46, the “furin cleavage Z-score” value was 2.37 (7.5 min), 4.37 (active) (15 min) and 4.34 (active) (30 min).

B47: FS-121 (peptide)
chain: CADIARARRVAGNASASA
Regarding B47, the “furin cleavage Z-score” value by setting is: (7.5 min) -0.464 (inactive); (15 min) -0.299 (inactive); (30 min) 0.591 (inactive).

B48: FS-677 (peptide)
chain: CAKNQRKIRIAGNASASA
Take B48: the “furin cleavage Z-score” value (7.5 min) is -0.0796 (inactive), the “furin cleavage Z-score” value (15 min) is 0.212 (inactive) and the “furin cleavage Z-score” value (30 min) was determined as 1.01.
